According to article PMC7819943, “Rice protein-binding microarrays: a tool to detect cis-acting elements near promoter regions in rice”:
Whole data set: some 68,000 sequences, median “fluorescence intensity (a.u.)” near 9,100, cut for the highest 2% near 16,000. Many of the other results were omitted from the sample, so the highest values are more common in it than they were.

Target: OsWRKY34 (Oryza sativa, UniProt Q0JBA9 1-250)
Assay: protein-binding microarray (RPBM); PBS, 2% BSA, 51.3 ng/ul salmon testes DNA, 50 uM zinc acetate, 200 nM TF, 25 C, 1 h; high values mean tight binding
Settings: protein: recombinant; tags: N-terminal polyhistidine and DsRed monomer fusion (pET32a); label: CyDye5-dUTP incorporated in the synthesized complementary strand; 3' TTTTT single-stranded linker to array surface; dsDNA, one strand shown
Summary of the method: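 An Axon 4000B scanner gave the binding signal as per-feature fluorescence intensity in arbitrary units. This followed washing of a custom Agilent array that had been incubated for 1 h at 25 °C with 200 nM protein in PBS, 2% BSA, salmon testes DNA and 50 µM zinc acetate. The proteins were transcription factors fused at the N-terminus to polyhistidine and DsRed, expressed in E. coli BL21-CodonPlus and purified on Ni–NTA.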

OsWRKY34, sequence (Q0JBA9 entry or part of it): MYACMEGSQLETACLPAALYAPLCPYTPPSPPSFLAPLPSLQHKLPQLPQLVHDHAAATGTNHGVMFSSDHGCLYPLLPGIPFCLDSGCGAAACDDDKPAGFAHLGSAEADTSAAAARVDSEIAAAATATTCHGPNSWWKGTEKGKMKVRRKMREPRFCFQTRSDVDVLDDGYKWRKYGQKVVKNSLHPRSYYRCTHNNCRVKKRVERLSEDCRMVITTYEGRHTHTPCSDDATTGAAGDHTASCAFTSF

Row | Sequence | binding signal
1 | TTTTTCTCCCCAGATTGCTGTGCACGGATTTGCCGTAAGACGGAGTCACCTAGTGCAG | 8360 fluorescence intensity (a.u.)
2 | ACTTTTTTTCTCAATCTGTGCTCTTTCACGTGTTTGACTTCGGAGTCACCTAGTGCAG | 11400 fluorescence intensity (a.u.)
3 | TCGCTAGTAGCTGTTGCTGCCTCTCCACCGCGTCCCTCTCCGGAGTCACCTAGTGCAG | 11000 fluorescence intensity (a.u.)
4 | ATATATCCATGCGAACTTCGCTCCAATAGTGAATTTTATCCGGAGTCACCTAGTGCAG | 8900 fluorescence intensity (a.u.)
5 | AAACAATTATCTAAAAACCTCACTATTAATAGAGAGATTCCGGAGTCACCTAGTGCAG | 38700 fluorescence intensity (a.u.)
6 | AATCGATTCTCCACTACTCTCTCGTCATTGTTCCCATGTTCGGAGTCACCTAGTGCAG | 20100 fluorescence intensity (a.u.)
7 | CGACTGCAGCTGATCCGGATTCAACACGGACATAGTACACCGGAGTCACCTAGTGCAG | 8550 fluorescence intensity (a.u.)
8 | GCTTGGATTTTTTTTGTTGCTTTTGGTTGTTGTGATCCCTCGGAGTCACCTAGTGCAG | 11800 fluorescence intensity (a.u.)
9 | TTTACTAAACTCGATCAGTTCTTCCCATATACTCTTGTGACGGAGTCACCTAGTGCAG | 9070 fluorescence intensity (a.u.)
10 | TTATCAAAAGTACTTTTTAAGTATGACTTCTCCGTTTTTACGGAGTCACCTAGTGCAG | 8280 fluorescence intensity (a.u.)
11 | GTCCGCATCCAATTCCCGGGCCATTCGAAATCCCCAACACCGGAGTCACCTAGTGCAG | 10200 fluorescence intensity (a.u.)
12 | ATCACTCTTCTTGGTCGTTCTTGCCATTCTTGTACCGCGACGGAGTCACCTAGTGCAG | 18200 fluorescence intensity (a.u.)
13 | CTTTTCCATTTCCATGCATTCTTTGATCATCAAGTGATCACGGAGTCACCTAGTGCAG | 12100 fluorescence intensity (a.u.)
14 | TCTGTTGTGCTCTTTCGTGTGATAGATCGATTTTTTGATTCGGAGTCACCTAGTGCAG | 10600 fluorescence intensity (a.u.)
15 | TAATGTATGACGTCGTTGACTTTTTGTTAAACGTTTGATCCGGAGTCACCTAGTGCAG | 15600 fluorescence intensity (a.u.)
16 | AGGGGTGCTAATTGAGCCTATTTCGGGTGGGGCTCACTGACGGAGTCACCTAGTGCAG | 15300 fluorescence intensity (a.u.)
17 | TTGGGAGGGATGGGGCGGTGGTTAGGGGATGAGCGGAGGACGGAGTCACCTAGTGCAG | 13200 fluorescence intensity (a.u.)
18 | ACGGCCAGGCAAGCAAGCAAACGCCGCGGCTACCAATACCCGGAGTCACCTAGTGCAG | 39600 fluorescence intensity (a.u.)
19 | TTAATTTCACGGTTTCATCTCGACATCTCATCATCTGTTTCGGAGTCACCTAGTGCAG | 12100 fluorescence intensity (a.u.)
20 | TATTACTACCTTCATATTTTAATGTATGACGCCGTTGACTCGGAGTCACCTAGTGCAG | 11900 fluorescence intensity (a.u.)
21 | CGCAGAACACGTTTCCCAAATCTTGTACTACTACGTACTACGGAGTCACCTAGTGCAG | 9170 fluorescence intensity (a.u.)
22 | TTTTTGTTTCTATTGGAGGTTGTCATGTTTATCTACCTTTCGGAGTCACCTAGTGCAG | 9650 fluorescence intensity (a.u.)
23 | CCGACGCCTACTACTTCGCCCACTAGCCACGCGTGCTGCCCGGAGTCACCTAGTGCAG | 9050 fluorescence intensity (a.u.)
24 | GCTGCCCGCTCTAATCTGTTTTGTCTCCATCTGCTATGATCGGAGTCACCTAGTGCAG | 8950 fluorescence intensity (a.u.)
